Experimental data taken from PubChem BioAssay AID758 (NMMLSC, 2007).
The whole screen tested about 190,000 compounds, of which about 110 (0.058%) were called active. Roughly 2% stayed inconclusive and do not appear here. The sample holds actives, similar compounds and a random draw of the others, so the mix is not that of the screen. Values without a mark were called inactive.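 Rule for the calls: active = fluorescent GTP binding to Rab7 beads changed by at least 20 points from the 100% baseline, either direction, mostly lower; inconclusive = compound itself probably fluorescent, or too few beads counted; inactive = the rest.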

What follows are molecules tested on Rab7 GTPase wild type (dog), Bodipy-FL-GTP binding (assay: modulators of GTP binding to Rab7, primary screen, biochemical, wildtype, multiplex bead flow cytometry (AID 758;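 note: median green fluorescence of bound Bodipy-FL-GTP per Rab7 bead population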)). Details: GST-Rab7 beads, fluorescent GTP binding, at 10 µM, actives lie on both sides, untreated = 100%, excess cold GTP = 0%.

Row | Structure (SMILES) | GTP binding activity (percent of control)
1 | Cc1cc([N+](=O)[O-])ccc1NC(=O)c1ccc(NC(=O)C(C)C)cc1 | 98%
2 | Oc1ccc(-c2nncn2-c2ccccc2)cc1 | 99%
3 | S=C(NCCc1ccccc1)N1CCn2cccc2C1c1ccncc1 (stereo not drawn) | 91%
4 | Cc1cccc(/C(N)=N/OC(=O)c2ccccc2Cl)c1 | 95%
5 | CCCCN(C(=O)/C=C/c1ccco1)c1c(N)n(CC(C)C)c(=O)[nH]c1=O | 98%
6 | CCOc1cc(/C=C2/C(=N)N3OC(C)=CC3=NC2=O)ccc1OC | 93%
7 | CN1CCN(CCC(=O)N/N=C/C=C2\N(C)c3ccccc3C2(C)C)CC1 | 98%
8 | O=C(CN1C(=O)c2cccc3cccc1c23)Nc1ccccc1 | 98%
9 | Cc1cccc(N2CCN(c3ccc(C(N)=O)cc3[N+](=O)[O-])CC2)c1C | 95%
10 | O=C(CN1CCCC1)N1CCN(c2ccccc2)CC1 | 99%
11 | CN(C)c1ccc(C2Nc3ccccc3C(=O)N2NS(=O)(=O)c2ccccc2)cc1 (stereo not drawn) | 95%
12 | CC(OC(=O)CCc1nc(=O)c2ccccc2n1C)C(=O)NCc1ccc2c(c1)OCO2 (stereo not drawn) | 97%
13 | CN(C)/C=C(/C(=O)c1ccccc1Cl)S(C)(=O)=O | 104%
14 | CC(C)CNC(=O)/C=C/C(=O)O | 105%
15 | COc1ccc(-c2[nH]ncc2CN(C)Cc2cccnc2)c(F)c1 | 96%
16 | COc1ccc(-c2[nH]ncc2CN(Cc2nccn2C)C(C)C)cc1F | 100%
17 | NS(=O)(=O)c1ccc(NC(=S)Nc2ccc(Br)c(Cl)c2)cc1 | 103%
18 | Cc1cc(=O)n2[nH]c(-c3sccc3-n3c(C)ccc3C)cc2n1 | 91%
19 | CSc1ccc(CN2C(=O)NC3(CCCCCC3)C2=O)cc1 | 97%
20 | CCN(CC(=O)Nc1ccc(Cl)c(S(=O)(=O)N(C)C)c1)Cc1nc2ccccc2c(=O)[nH]1 | 105%
21 | CCN(CC)S(=O)(=O)c1ccc(OC(C)C)c(N)c1 | 107%
22 | CC1(C)C2CC=C(/C=N/NC(=O)C3CC3)C1C2 (stereo not drawn) | 105%
23 | CC(=O)c1cc(C#N)c(SCC(=O)Nc2nccs2)nc1C | 96%
24 | COC(=O)c1ccc(COC(=O)c2cnccn2)cc1 | 105%

Row | Structure (SMILES) | GTP binding activity (percent of control)
25 | CC(=O)NCC(=O)N1CCCC(C(=O)c2ccc3c4c(cccc24)CC3)C1 (stereo not drawn) | 98%
26 | COCCCNC(=S)NNC(=O)C(O)(c1ccccc1)c1ccccc1 | 109%
27 | CC(C)(C)NC(=O)COC(=O)c1cc(Cl)ccc1[N+](=O)[O-] | 102%
28 | CCOc1ccc(/C=N/Nc2nncc(-c3ccccc3)n2)cc1OC | 102%
29 | C=CCN(CC=C)S(=O)(=O)c1ccc(C(=O)Nc2sc3c(c2C(N)=O)CCCCC3)cc1 | 103%
30 | O=C(CCC(=O)OCc1ccc(Cl)cc1)Nc1ccccc1 | 102%
31 | O=C(Nc1ccccc1F)c1ccccc1-c1ccccc1 | 74% (active)
32 | CC(=O)Nc1ccc(Nc2nc3c(S(=O)(=O)c4ccc(C)c(C)c4)nnn3c3ccccc23)cc1 | 97%
33 | CC1(C)C2CCC1(C)C(OC(=O)c1ccc(O)cc1)C2 (stereo not drawn) | 97%
34 | CCN(CC)S(=O)(=O)c1ccc(NC(=O)c2cccnc2Cl)c(NC(=O)c2cccnc2Cl)c1 | 91%
35 | COC(=O)c1c(NC(C)=O)sc(C(=O)Nc2ccccc2OC)c1C | 106%
36 | C/C(CC(=O)N1CCN(C=O)CC1)=N\NC(=O)c1ccc(Br)cc1 | 102%
37 | CCc1ccc(CN(C)C(=O)CCc2nnc(-c3ccc(-c4ccccc4)cc3)o2)nc1 | 96%
38 | COc1ccccc1N1CCN(c2ccc([N+](=O)[O-])nc2)CC1 | 104%
39 | C[C@H](NC(=O)c1ccccc1Cl)C(=O)OCCOc1cccc(Cl)c1 | 94%
40 | CCOC(=O)C1(Cc2cccc(OC)c2)CCN(C(C)COC)CC1 (stereo not drawn) | 104%
41 | O=C(C1CCN(C2CCN(Cc3ccc4cc(F)ccc4n3)CC2)CC1)N1CCCC1 | 98%
42 | CNc1nc2c(C)cccn2c(=O)c1C=Nc1ccc(OC)cc1 | 90%
43 | Cc1ccc(CN2CCN(Cc3ccccc3-c3ccco3)CC2CCO)o1 (stereo not drawn) | 104%
44 | CC(O)c1cccc(NC(=O)Cc2cccc3ccccc23)c1 (stereo not drawn) | 93%
45 | Cc1ccc(C)c(Cn2nnc3c(=O)[nH]c(C(=O)Nc4ccc(F)cc4)nc32)c1 | 102%
46 | CCSC1=NCCN1S(=O)(=O)c1ccc(F)cc1 | 105%
47 | Cc1cccc(C(=O)OCC(=O)NCC(C)C)c1O | 96%
48 | Cc1nnc(SCC(=O)NNC(=O)c2ccc(Cl)cc2)n1CC1CCCO1 (stereo not drawn) | 100%
